# Measured values reported in the supplement of paper PMC10105736.
# A number with no mark means an inactive call.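 Rule for the calls: active = MAPPIT score above the 99th percentile of random reference set scores in the same batch; inactive = at or below it.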
# B1: Vha26 (protein)
# chain: MALSDADVQKQIKHMMAFIEQEANEKAEEIDAKAEEEFNIEKGRLVQQQRLKIMEYYEKKEKQVELQKKIQSSNMLNQARLKVLKVREDHVSSVLDDARKRLGEVTKNQSEYETVLTKLIVQGLFQIMEPKVILRCREVDVPLVRNVLPAAVEQYKAQINQNVELFIDEKDFLSADTCGGVELLALNGRIKVPNTLESRLDLISQQLVPEIRNALFGRNVNRKFTD
# B2: CG7639 (protein)
# chain: MPKSGRDGGASKDSKYDLSKISARVDRVNVSGLLRTHNDYVMRAADGLFKASNFQDLMLEAMSTKSYLHELGIFKDVSVHIDVSRGADASPQGYEVTFKGNEMSRMMGSAGTEIGQNEGSLRTELTIPNILGRGENISLQGSYSSTRANDLQLKFWKPFFHTRFKENRPEMSFSIFRQTDRFDISSFQTTNIGYLVDFSAHTMVGVDLTHSLQYENAIRDVGLLNKSVPFAIRDHCGPKLASLLRYSVVYDNRDGNVFPTRGIYLKSVNEYCGLGGNVAYTSSTAHGELNVPLFAGLVAQFCARVGVVKETKNTTQLPISSLFYCGGPLTLRGFKFGGAGPVVESTPIGAQSFWCTGAHLWAPLPFAGVFKNLASHFRMHFFYNIGNNNSFSTENMRSAFGMGLAVKLAERARIELNYCVPVRHQDTDRILNGFQFGIGYEFV
# B3: AdSS (protein)
# chain: MSASATNGTHYEQLHQGRTKMYKSKVDVVLGAQWGDEGKGKVVDMLASDVDIVCRCQGGNNAGHTVVANGTEFDFHLLPSGVVNEKCVSVIGNGVVIHLPSLFDEVLKNEAKGLQHLENRLIISDRAHLVFDFHQHVDGMQEAEKGGKSLGTTKKGIGPAYSSKATRNGIRVGELLGDFNLFSEKFKSIVATHVRLFPSINVDVEAELARYKDYADKVRPYVKDTICFLHTALRNGKTILVEGANAAMLDIDFGTYPYVTSSNCSIGGVLTGLGLPPQTIGEVIGVVKAYTTRVGDGPFPTEQLNDIGDLLQTRGFEVGVTTKRKRRCGWLDIPLLKYTSLVNGYTCICLTKLDILDTLPEIKVAVAYKKPNGEKLDHFPGTIAELGNIEVEYAVLPGWQTSTEEVRNFKELPENAQSYVRLLESELSVPVRWVGVGKGRESIINVH
# B4: grk (protein)
# chain: MMQIPFTRIFKVIFVLSTIVAVTDCCSSRILLLREHTLKIVQHQHSHMHEHAHELQQQIQETAVELLNRLELQRKQLEASAQEEADQLHPDTDPNPDSGGQLPNADDSIAADPEQDGIILGSSTDTWLASESSTPITDSETVTTPETVTHTGEPPPDPSSSSTPDSTTPSPNDKETEIQMLPCSEAYNTSFCLNGGHCFQHPMVNNTVFHSCLCVNDYDGERCAYKSWNGDYIYSPPTAQRKVRMAHIVFSFPVLLMLSSLYVLFAAVFMLRNVPDYRRKQQQLHLHKQRFFVRC
# B5: Surf4 (protein)
# chain: MSIPNEYIAKTEDVAEQVIKRGKNVLPTVARLCLIATFFEDGLRMYIQWNEQREYMDMSWGCGKFLATVFVLVNLLGQLGGCGMVMARFKVDIAVGLLFFIVVLQTVAYSILWDFQFLLRNFALIGALLLVLAEARIEGRSLFAGVPSMGENKPKNFMQLAGRILLAFMFITLIRFELSVWQVIQDIIGSILMVLVVLGYKTKLSALILVALLTILNLYHNAWWTIPSYKPLRDFLKYDFFQTLSVIGGLLMIVSLGPGGVSMDEHKKKW
# B6: Mlp84B (protein)
# chain: MPSFQPIEAPKCPRCGKSVYAAEERLAGGYVFHKNCFKCGMCNKSLDSTNCTEHERELYCKTCHGRKFGPKGYGFGTGAGTLSMDNGSQFLRENGDVPSVRNGARLEPRAIARAPEGEGCPRCGGYVYAAEQMLARGRSWHKECFKCGTCKKGLDSILCCEAPDKNIYCKGCYAKKFGPKGYGYGQGGGALQSDCYAHDDGAPQIRAAIDVDKIQARPGEGCPRCGGVVYAAEQKLSKGREWHKKCFNCKDCHKTLDSINASDGPDRDVYCRTCYGKKWGPHGYGFACGSGFLQTDGLTEDQISANRPFYNPDTTSIKARDGEGCPRCGGAVFAAEQQLSKGKVWHKKCYNCADCHRPLDSVLACDGPDGDIHCRACYGKLFGPKGFGYGHAPTLVSTSGESTIQFPDGRPLAGPKTSGGCPRCGFAVFAAEQMISKTRIWHKRCFYCSDCRKSLDSTNLNDGPDGDIYCRACYGRNFGPKGVGYGLGAGALTTF
# B7: CG2034 (protein)
# chain: MLSNLVVTKQKVVLVIDELNRERIAPKFIGSLLHEQGQGADTIKALPTGVSLKHVATFEALIDKYANNNTGSTTDSNSTGFNVILPTLADLLCYQTPAFIFGFLNRLRRSDNVRRVFLWASPQHLQDPHADYILAGCEYLAELVLRLESDKLLSLISRKPGGGVSNRRYSCEVSKTQFKVTPLDGGLPAGASPKQPSPEAEQTTEPASSTFKIELDEDEVLARNALTLPYERTSEPSEGNIIYTPDADDDFDEEDPDEDLCI
# B8: Mst87F (protein)
# chain: MCCGPCGPCCGPCCGPCCGPCGPCGGGCGPCYGPNVCGPCYACGPCGGCYCGYPCC
# B9: Tpst (protein)
# chain: MRLPYRNKKVTLWVLFGIIVITMFLFKFTELRPTCLFKVDAANELSSQMVRVEKYLTDDNQRVYSYNREMPLIFIGGVPRSGTTLMRAMLDAHPDVRCGQETRVIPRILQLRSHWLKSEKESLRLQEAGITKEVMNSAIAQFCLEIIAKHGEPAPRLCNKDPLTLKMGSYVIELFPNAKFLFMVRDGRATVHSIISRKVTITGFDLSSYRQCMQKWNHAIEVMHEQCRDIGKDRCMMVYYEQLVLHPEEWMRKILKFLDVPWNDAVLHHEEFINKPNGVPLSKVERSSDQVIKPVNLEAMSKWVGQIPGDVVRDMADIAPMLSVLGYDPYANPPDYGKPDAWVQDNTSKLKANRMLWESKAKQVLQMSSSEDDNTNTIINNSNNKDNNNNQYTINKIIPEQHSRQRQHVQQQHLQQQQQQHLQQQQHQRQQQQQQREEESESEREAEPDREQQLLHQKPKDVITIKQLPLAGSNNNNINNNINNNNNNNNIMEDPMADT
# B10: Coa8 (protein)
# chain: MNKCFRCQPRISLFQFSLPRCYAAVQPGCPPPQEKPVVGLPHKPDPKTVKCDYIGPPDAQSNLRPYVRHYGDEETRLARSLRLKRIEVEAWNTDFWTKHNKRFYEEKEDFIRLHKESGTSEVSADQMSHFYKAFLDKNWRIHIMYNISWYLKNFDILTLAAAVQLQRLLALAKRRS
# B11: Dpy-30L1 (protein)
# chain: MEAKTDAPISPAPTTNPPAEAGKEPNASSNAQANPTAAPGAPPSGAIAVGQSTNPVAQQQQQPAVAKKPSSETNNMPTRQYLDQTVAPVLLHGMQALARERPTDPIQFLASYLLKHSNGCDENNASAAAVDNNS
# B12: RpS19b (protein)
# chain: MPGVTVKEIDQHVLTKNMAAFLKKSGKIFVPEQAVYMKTGKFKETAPTDDDWFYTRCASIMRHLYLRSPAGVGAFTKVYSGRKRNGVRPSKHCRSSDGCIRKALQALEAANMVERHPDGGRKLTPQGQRNLDRIANKIVAKQRERSAPVSMIITT
# B13: spn-F (protein)
# chain: MEASAAKITPMASSMSASGSTNSPSSEKMNYALQVALQTIKERCIQLQRRVASMEEENQQLREASSRSEGAPRANEIGVTGDVLSLKAQVSELQRQKEQLEEHIGMVSNENRRLWSRLSQISKDQQLNALPSSTDSRAQQNQNLVRSKTFTQHSPNPHLRQKMLSDGIKDLSLEEIALDDFGASSEELGYPYNLQKVEETTSEPDANVDAKRCLDGLQELRREAMKQQQELRSVMTLLENRIALKPCPECAQKTIKKPEMADKSLETDDSLTSELKNYESQHNGHNGTPPSQRINIIQEKIKADAADAMEKTCPMCGKQYSSQVSFNAFREHVEMHFIDDALELESENSIERQFEFVSHAVGDF
# B14: htl (protein)
# chain: MAAAWSWRASHSTITMTSGSLVVLFLLLSIWQPAVQVEGRRQMANSQEMIKDHLGARSQNKTPAITNNANQSSTSSADLDDGAADDDDNKADLPVNVSSKPYWRNPKKMSFLQTRPSGSLLTLNCHALGNPEPNITWYRNGTVDWTRGYGSLKRNRWTLTMEDLVPGDCGNYTCKVCNSLGCIRHDTQVIVSDRVNHKPILMTGPLNLTLVVNSTGSMHCKYLSDLTSKKAWIFVPCHGMTNCSNNRSIIAEDKDQLDFVNVRMEQEGWYTCVESNSLGQSNSTAYLRVVRSLHVLEAGVASGSLHSTSFVYIFVFGGLIFIFMTTLFVFYAIRKMKHEKVLKQRIETVHQWTKKVIIFKPEGGGDSSGSMDTMIMPVVRIQKQRTTVLQNGNEPAPFNEYEFPLDSNWELPRSHLVLGATLGEGAFGRVVMAEVNNAIVAVKMVKEGHTDDDIASLVREMEVMKIIGRHINIINLLGCCSQNGPLYVIVEYAPHGNLKDFLYKNRPFGRDQDRDSSQPPPSPPAHVITEKDLIKFAHQIARGMDYLASRRCIHRDLAARNVLVSDDYVLKIADFGLARDIQSTDYYRKNTNGRLPIKWMAPESLQEKFYDSKSDVWSYGILLWEIMTYGQQPYPTIMSAEELYTYLMSGQRMEKPAKCSMNIYILMRQCWHFNADDRPPFTEIVEYMDKLLQTKEDYLDVDIANLDTPPSTSDEEEDETDNLQKWCNY
# B15: shrb (protein)
# chain: MSFFGKMFGGKKEVAPTTGEAIQKLRETENMLIKKQEFLEAKIEDELNIARKNASKNKRVALQALKKKKRLEKQLQQIDGTLSTIEMQREALESANTNTAVLTTMKNAADALKRAHQNMDVDKVHDMMDDIAEQQDVAREISDAISNPVAFGADLDDEDLERELDELEQENFDKEIIGIPEPTPTLPEAPTEDLPEKAKEKKKATTTTAVEDDDDPDMKQLLSWSN
# B16: RpS3 (protein)
# chain: MNANLPISKKRKFVSDGIFKAELNEFLTRELAEDGYSGVEVRVTPSRTEIIIMATKTQQVLGEKGRRIRELTAMVQKRFNFETGRIELYAEKVAARGLCAIAQAESLRYKLTGGLAVRRACYGVLRYIMESGAKGCEVVVSGKLRGQRAKSMKFVDGLMIHSGDPCNDYVETATRHVLLRQGVLGIKVKVMLPYDPKNKIGPKKPLPDNVSVVEPKEEKIYETPETEYKIPPPSKPLDDLSEAKVL
# Experiments:
# Experiment in all cases: MAPPIT interaction score (arbitrary units); higher = stronger binary interaction signal, active = hit call of the paper
# Vha13 = settings: MAPPIT configuration: N-C; pair source set: screen_4
# Trxr1 = settings: MAPPIT configuration: N-N; pair source set: Finley_Y2H
# Usp16-45 = settings: MAPPIT configuration: N-N; pair source set: Curagen_low_conf
# Tom20 = settings: MAPPIT configuration: N-N; pair source set: DPIM
# Tsp74F = settings: MAPPIT configuration: N-C; pair source set: screen_3
# Traf-like = settings: MAPPIT configuration: N-N; pair source set: Curagen_low_conf
# U4-U6-60K = settings: MAPPIT configuration: N-N; pair source set: DPIM
# Vsx1 = settings: MAPPIT configuration: N-C; pair source set: screen_3
# Tsp96F = settings: MAPPIT configuration: N-C; pair source set: screen_3
# ninaD = settings: MAPPIT configuration: N-C; pair source set: screen_3
# Uba4 = settings: MAPPIT configuration: N-N; pair source set: Curagen_high_conf
# Vps51 = settings: MAPPIT configuration: N-N; pair source set: screen_2
# Tm1 = settings: MAPPIT configuration: N-N; pair source set: Curagen_high_conf
# Vti1a = settings: MAPPIT configuration: N-N; pair source set: Curagen_high_conf
# Uba5 = settings: pair source set: RRS
# Vps24 = settings: MAPPIT configuration: N-N; pair source set: Curagen_high_conf
# TwdlW = settings: MAPPIT configuration: N-N; pair source set: Lit-BS-16
# 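Note: HEK293T cells with Epo stimulation, STAT-responsive firefly luciferase reporter, fold induction versus unstimulated cells divided by the larger fold induction of two negative controls lacking either bait or prey.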
binder,measurement,setting,value
B1,MAPPIT interaction score,Vha13,1.21
B2,MAPPIT interaction score,Trxr1,-0.0261
B3,MAPPIT interaction score,Usp16-45,1.38
B4,MAPPIT interaction score,Tom20,0.109
B5,MAPPIT interaction score,Tsp74F,-0.232
B6,MAPPIT interaction score,Traf-like,-0.422
B7,MAPPIT interaction score,U4-U6-60K,0.24
B8,MAPPIT interaction score,Vsx1,0.606
B9,MAPPIT interaction score,Tsp96F,-0.524
same,MAPPIT interaction score,ninaD,0.243
B10,MAPPIT interaction score,Uba4,2.52 (active)
B11,MAPPIT interaction score,Vps51,1.49
B12,MAPPIT interaction score,Tm1,0.314
B13,MAPPIT interaction score,Vti1a,0.032
B14,MAPPIT interaction score,Uba5; MAPPIT configuration: N-C,-0.924
same,MAPPIT interaction score,Uba5; MAPPIT configuration: N-N,-0.283
B15,MAPPIT interaction score,Vps24,0.054
B16,MAPPIT interaction score,TwdlW,-0.331
